RORgamma inh = blocks mouse ROR gamma transcriptional activity; P51450; Drosophila S2 Gal4-RORgamma UAS-luciferase reporter, 20 h; hit rate 5.4% among 310,000; AID 2551; Potency, µM (series often up to 53.6 µM), inactives show at the top dose activity change, negative = inhibition, actives largely listed as inhibitors; note: potency is the fitted concentration of half-maximal effect; nearly all actives have a fitted effect of over 60% in size
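ROR gamma transcriptional activity was tracked as Gal4-UAS luciferase output in stably transfected Drosophila Schneider cells, with compound added 1 hr before 700 uM copper sulfate induction and a 20 hr ambient-temperature incubation.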
TrxR1 substrate = is turned over as a substrate by rat TrxR1; O89049; hit rate 0.01% among 390,000; Potency, µM (top dose mostly 114 µM), without a hit: top-dose activity change, negative = substrate turnover; purified TrxR1 substrate turnover, NADPH consumption readout; note: potency is the fitted concentration of half-maximal effect; nearly all actives have a fitted effect of over 50% in size
Target sequence (O89049 whole entry, looked up): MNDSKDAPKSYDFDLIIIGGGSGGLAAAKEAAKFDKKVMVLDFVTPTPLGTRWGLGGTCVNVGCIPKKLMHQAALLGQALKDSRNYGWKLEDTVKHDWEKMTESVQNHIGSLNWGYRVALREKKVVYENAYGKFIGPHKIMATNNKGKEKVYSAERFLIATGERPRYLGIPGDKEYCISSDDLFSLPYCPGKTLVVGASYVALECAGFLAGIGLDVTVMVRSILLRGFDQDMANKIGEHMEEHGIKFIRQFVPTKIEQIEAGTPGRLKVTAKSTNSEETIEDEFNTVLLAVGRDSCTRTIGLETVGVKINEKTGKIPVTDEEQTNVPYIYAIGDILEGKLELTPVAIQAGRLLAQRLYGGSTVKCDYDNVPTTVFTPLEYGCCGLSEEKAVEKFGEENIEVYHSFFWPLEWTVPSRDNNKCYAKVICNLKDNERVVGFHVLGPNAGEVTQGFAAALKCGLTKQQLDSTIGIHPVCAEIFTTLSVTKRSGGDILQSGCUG
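Rat TrxR1, dispensed at 90 nM, was prereduced with 400 uM NADPH (final) for 5 min at ~22 deg C, then incubated with compound 15 min before 400 uM selenite. A first-read NADPH fluorescence drop versus no-compound background flagged substrates.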
Gal4-VP16 FLuc = Gal4-VP16 reporter inhibition counter-screen. Drosophila S2 Gal4-VP16 UAS-luciferase, luminescence, 20 h. Potency, µM (series often up to 53.6 µM), without a hit: at the highest dose activity, negative = inhibition, actives largely listed as inhibitors. hit rate 3.5% among 310,000;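 note: Gal4-VP16 expression switched on by copper sulfate through the metallothionein promoter; potency is the fitted concentration of half-maximal effect; nearly all actives have a fitted effect of over 50% in size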
rTrxR1 inhibitor = blocks rat thioredoxin reductase 1; Potency, µM (highest dose often 114 µM), for inactives: top-dose activity change, negative = inhibition, hits mostly inhibitors; hit rate 1% among 390,000; recombinant rTrxR1, NADPH fluorescence consumption, selenite substrate; note: potency is the fitted concentration of half-maximal effect; nearly all actives have a fitted effect of over 65% in size
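Rat TrxR1 (90 nM in the dispensed reagent) was pre-reduced with 400 uM NADPH for 5 min at room temperature, then incubated with compound for 15 min. After 400 uM selenite was added, NADPH fluorescence (Ex 340/Em 450 nm) was followed for 8 min.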
Coupling enz = coupling enzyme interference in Giardia aldolase counter-screen; hit rate 0.67% among 290,000; activity change, negative = inhibition, % at 58.2 µM, hits read low; coupling enzyme system counterscreen, AmpLite Red fluorescence; in the data active = activity change below about -30%
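Fluorescence at 525 nm excitation and 598 nm emission measured inhibition of the coupled detection system without aldolase. Compounds (at 57.5 uM final) were preincubated 10 min at room temperature with coupling enzyme reagent before a 20 min substrate/AmpLite Red step.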
GALK inhibitor = galactokinase (human) inhibition | AID 1868 | hit rate 0.007% among 270,000 | Purified GALK, Kinase-Glo residual ATP luminescence | Potency, µM (series often up to 57.5 µM), without a hit: at the top dose activity change, negative = inhibition, hits mostly inhibitors; note: potency is the fitted concentration of half-maximal effect
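5 nM enzyme, 35 uM ATP, 100 uM galactose, 20 mM HEPES pH8.0, 5 mM MgCl2; 1 h RT; residual ATP by Kinase-Glo Plus luminescence, qHTS format.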
Active calls of the source: *; [ ] = remark or other dose. The list is not random: actives were taken first. Their share in the collection is about 5.9%. Unless noted, calls come from the whole dose curve; as a rule, active = well fitted curve in the direction sought with a large enough effect; inconclusive = small, poorly fitted or top-dose-only effect, or another doubt; inactive = no such curve, though single readings can be large; an effect the other way counts as inactive or inconclusive. % is set by controls: 0 for no effect and ±100 for the full control effect.

Screening COc1ccc(/C=C/C(=O)N2CCN(C)CC2)cc1S(=O)(=O)N1CCCCC1 returned RORgamma inh 4.5%, TrxR1 substrate -2.6%, Gal4-VP16 FLuc -6.4%[10 µM], rTrxR1 inhibitor 7.2%, Coupling enz 3.7 and GALK inhibitor 9.3%.
`COc1ccc(-n2nnnc2C2CCN(S(=O)(=O)c3cc(Cl)ccc3OC)CC2)cc1` gave TrxR1 substrate 6.4% and rTrxR1 inhibitor 28.9%.
CC(C)CNC(=S)NC(=O)c1ccccc1Cl was read as RORgamma inh 5.01µM*, TrxR1 substrate 4.1%[57.1 µM], Gal4-VP16 FLuc 11.2µM*, rTrxR1 inhibitor -6.4%[57.1 µM], Coupling enz 0.2 and GALK inhibitor -2.6%.
O=[N+]([O-])c1c(NCc2ccco2)ccc2nonc12 was read as RORgamma inh inconclusive, TrxR1 substrate 6.4%[57.1 µM], Gal4-VP16 FLuc -6.3%, rTrxR1 inhibitor 8.6%[57.1 µM], Coupling enz -1.2 and GALK inhibitor 3.4%.
Screening CC(NCc1ccc2c(c1)n(C)c(=O)n2C)c1ccccc1 (stereo not drawn) returned TrxR1 substrate -3.9% and rTrxR1 inhibitor 12.7%.
For COc1ccccc1/C=N/Nc1nncc2ccccc12 the results were RORgamma inh 2µM*, TrxR1 substrate 5.9%[57.1 µM], Gal4-VP16 FLuc 3.98µM*, rTrxR1 inhibitor -0.5%[57.1 µM], Coupling enz 1.1 and GALK inhibitor -4.7%.
`Cn1cc(-c2nc3cnc(N4CCNCC4)nc3n(C)c2=O)c2ccccc21` gave RORgamma inh 10µM*, Gal4-VP16 FLuc 11.2µM* and Coupling enz -0.7.
`COCCN=C1NN=C(c2ccc(C)c([N+](=O)[O-])c2)CS1` gave RORgamma inh 12.6µM*, TrxR1 substrate 0.2%, Gal4-VP16 FLuc -15.6%, rTrxR1 inhibitor 11.7%, Coupling enz 0.3 and GALK inhibitor -1.7%.
Screening Cc1cccc(-c2nc(CS(=O)CC(=O)N3CC(C)CC(C)C3)c(C)o2)c1 (stereo not drawn) returned RORgamma inh -4.8%, TrxR1 substrate 0.3%, Gal4-VP16 FLuc 0.0%, rTrxR1 inhibitor 39.8µM*, Coupling enz 0.7 and GALK inhibitor 2.6%.
CCCc1nnc(SCc2ccc(OC)cc2)n1N was read as RORgamma inh -4.6%, TrxR1 substrate -6.8%, Gal4-VP16 FLuc -2.6%, rTrxR1 inhibitor -3.9%, Coupling enz 3.7 and GALK inhibitor -0.7%.
For CC1=Nc2ccccc2/C1=C/c1sc(=N)n(-c2nccs2)c1O the results were RORgamma inh 0.631µM*, TrxR1 substrate -11.1%, Gal4-VP16 FLuc 0.794µM*, rTrxR1 inhibitor -12.3%, Coupling enz -6.5 and GALK inhibitor -3.5%.
`COc1ccc(CNC(=O)CCS(=O)(=O)c2ccc(Br)cc2)cc1` gave RORgamma inh -0.5%, TrxR1 substrate -1.8%, Gal4-VP16 FLuc 0.8%, rTrxR1 inhibitor -6.6%, Coupling enz 4.2 and GALK inhibitor -2.6%.
For O=C(NC(=S)Nc1ccccc1[N+](=O)[O-])c1ccccc1Cl the results were RORgamma inh 3.98µM*, TrxR1 substrate -2.3%, Gal4-VP16 FLuc inconclusive, rTrxR1 inhibitor -42.4%, Coupling enz -2.9 and GALK inhibitor 2.1%.
For Cc1cc(C)n(CC(O)CN2C(=O)NC(C)(C)C2=O)n1 (stereo not drawn) the results were RORgamma inh -22.8%, TrxR1 substrate -1.5%, Gal4-VP16 FLuc -6.8%, rTrxR1 inhibitor 2.7%, Coupling enz -1.6 and GALK inhibitor -1.1%.
Screening COc1ccc(/C=N/Nc2cc(N(C)C)nc(N(C)C)n2)cc1 returned RORgamma inh -4.7%[10 µM], TrxR1 substrate -15.0%, Gal4-VP16 FLuc 2.6%, rTrxR1 inhibitor -20.3%, Coupling enz -42.3* and GALK inhibitor -0.8%.
Cc1cc(C)nc(N/N=C/c2cccc(Cl)c2)n1 was read as RORgamma inh 11.2µM*, TrxR1 substrate -10.1%, Gal4-VP16 FLuc 5.8%, rTrxR1 inhibitor 8.1%, Coupling enz -8.8 and GALK inhibitor -1.4%.
Screening COc1ccc(/C(C)=N/NC(=S)NCCc2ccccc2)c(O)c1 returned RORgamma inh 5.01µM*, TrxR1 substrate -2.5%, Gal4-VP16 FLuc 7.08µM*, rTrxR1 inhibitor -12.5%, Coupling enz -1.0 and GALK inhibitor 4.6%.
Fc1ccc2nc(Nc3nc4cc5c(cc4s3)OCO5)sc2c1 was read as RORgamma inh 8.91µM*, TrxR1 substrate 5.6%, Gal4-VP16 FLuc inconclusive, rTrxR1 inhibitor -0.9%, Coupling enz -4.8 and GALK inhibitor -0.5%.
`Cc1cc(C)nc(Nc2n[nH]c(-c3ccccc3C)n2)n1` gave RORgamma inh inconclusive, TrxR1 substrate 5.1%, Gal4-VP16 FLuc -6.3%, rTrxR1 inhibitor 19.0%, Coupling enz 1.1 and GALK inhibitor -2.1%.
For Cc1ccc(-c2nnc(SCC(=O)N/N=C/c3ccccc3C(=O)O)n2-c2ccccc2)cc1 the results were RORgamma inh 6.7%, Gal4-VP16 FLuc -12.1%, Coupling enz 10.9 and GALK inhibitor -2.1%.
Screening CS(=O)(=O)N(CC(=O)Nc1c(F)cccc1F)Cc1ccccc1 returned RORgamma inh 16.5%, TrxR1 substrate 4.8%, Gal4-VP16 FLuc 17.5%, rTrxR1 inhibitor 15.9%, Coupling enz 0.5 and GALK inhibitor -6.9%.
